{"source": "paper PMC7862700", "about": "“An all-to-all approach to the identification of sequence-specific readers for epigenetic DNA modifications on cytosine”", "test_in_all_cases": "DAPPL (digital affinity profiling via proximity ligation, sequencing); 10 mM Tris-HCl pH 7.5, 50 mM NaCl, 1 mM DTT, 4% glycerol, room temperature, 30 min; GST-TFs on glutathione beads, 16-mer random dsDNA library, 0.1% formaldehyde crosslink after washing; high values mean tight binding", "details_in_all_cases": "protein: recombinant; tags: N-terminal GST; dsDNA, one strand shown", "key": {"FLI1": {"molecular_target": "T1, FLI1 (Homo sapiens, UniProt Q01543 1-452)", "T1 sequence": "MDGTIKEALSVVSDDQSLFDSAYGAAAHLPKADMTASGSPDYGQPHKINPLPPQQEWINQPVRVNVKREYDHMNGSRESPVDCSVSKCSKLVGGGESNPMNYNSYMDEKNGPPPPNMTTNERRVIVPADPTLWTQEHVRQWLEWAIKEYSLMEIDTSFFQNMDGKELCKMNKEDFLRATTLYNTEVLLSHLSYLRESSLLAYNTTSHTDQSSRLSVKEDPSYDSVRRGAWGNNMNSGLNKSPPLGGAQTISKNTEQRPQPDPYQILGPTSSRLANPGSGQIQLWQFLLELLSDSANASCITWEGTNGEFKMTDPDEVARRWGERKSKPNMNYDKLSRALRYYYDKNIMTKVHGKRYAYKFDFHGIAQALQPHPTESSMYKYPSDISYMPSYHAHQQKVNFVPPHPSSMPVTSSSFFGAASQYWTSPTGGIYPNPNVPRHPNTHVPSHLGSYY", "method_in_brief": "(§1)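 Pools were built from human transcription factors expressed in yeast as GST fusions, captured on glutathione beads and DNA-barcoded, along with a tag-only sample. Incubation with 200 nmole of a 16-mer random double-stranded DNA library lasted 30 min at room temperature in Tris/NaCl/DTT/glycerol buffer, and was followed by washing, 0.1% formaldehyde crosslinking, proximity ligation, PCR amplification and Illumina NextSeq500 sequencing. Binding signal is the quotient of each hexamer's read frequency for a factor and its frequency for the tag-only sample.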"}, "ELK1": {"molecular_target": "T2, ELK1 (Homo sapiens, UniProt P19419 1-428)", "T2 sequence": "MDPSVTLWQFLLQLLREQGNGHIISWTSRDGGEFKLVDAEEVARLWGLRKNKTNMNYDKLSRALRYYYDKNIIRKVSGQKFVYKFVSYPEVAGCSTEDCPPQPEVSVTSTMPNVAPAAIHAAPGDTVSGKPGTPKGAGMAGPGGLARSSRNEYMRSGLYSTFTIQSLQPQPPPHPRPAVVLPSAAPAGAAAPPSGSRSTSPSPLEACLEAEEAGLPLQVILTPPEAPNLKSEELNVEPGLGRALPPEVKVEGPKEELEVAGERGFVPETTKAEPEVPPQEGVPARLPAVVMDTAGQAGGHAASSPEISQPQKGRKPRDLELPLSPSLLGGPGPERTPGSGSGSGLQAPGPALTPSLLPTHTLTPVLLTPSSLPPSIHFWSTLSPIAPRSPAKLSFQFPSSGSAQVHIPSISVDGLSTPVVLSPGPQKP", "method_in_brief": "as §1"}, "GABPA": {"molecular_target": "T3, GABPA (Homo sapiens, UniProt Q06546 1-454)", "T3 sequence": "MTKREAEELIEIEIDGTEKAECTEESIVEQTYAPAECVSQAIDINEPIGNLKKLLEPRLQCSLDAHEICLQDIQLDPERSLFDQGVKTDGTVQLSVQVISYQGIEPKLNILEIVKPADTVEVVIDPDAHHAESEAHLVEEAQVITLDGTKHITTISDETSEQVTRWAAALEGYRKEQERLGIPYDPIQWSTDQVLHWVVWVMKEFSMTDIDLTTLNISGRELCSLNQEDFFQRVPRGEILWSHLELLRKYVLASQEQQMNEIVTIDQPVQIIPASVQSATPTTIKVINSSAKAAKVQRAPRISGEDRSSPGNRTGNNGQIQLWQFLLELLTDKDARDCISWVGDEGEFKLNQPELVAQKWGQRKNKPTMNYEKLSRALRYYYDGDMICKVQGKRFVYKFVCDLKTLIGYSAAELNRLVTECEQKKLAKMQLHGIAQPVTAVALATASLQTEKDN", "method_in_brief": "as §1"}, "ERG": {"molecular_target": "T4, ERG (Homo sapiens, UniProt P11308 1-479)", "T4 sequence": "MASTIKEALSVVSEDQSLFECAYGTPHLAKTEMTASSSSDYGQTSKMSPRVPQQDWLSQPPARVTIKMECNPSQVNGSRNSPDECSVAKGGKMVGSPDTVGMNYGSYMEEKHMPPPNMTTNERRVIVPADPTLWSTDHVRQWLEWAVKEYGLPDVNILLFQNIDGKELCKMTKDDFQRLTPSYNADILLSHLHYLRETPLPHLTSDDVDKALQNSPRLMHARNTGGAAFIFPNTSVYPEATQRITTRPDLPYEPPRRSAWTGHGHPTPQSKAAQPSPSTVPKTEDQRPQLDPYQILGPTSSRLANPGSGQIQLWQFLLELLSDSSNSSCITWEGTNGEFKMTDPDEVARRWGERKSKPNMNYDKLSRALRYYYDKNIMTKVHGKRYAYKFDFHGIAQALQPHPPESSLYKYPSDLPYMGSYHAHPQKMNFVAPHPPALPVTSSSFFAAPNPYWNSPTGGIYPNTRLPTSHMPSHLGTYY", "method_in_brief": "as §1"}, "ELF1": {"molecular_target": "ELF1 (Homo sapiens, UniProt P32519 1-619)", "sequence (P32519 whole entry)": "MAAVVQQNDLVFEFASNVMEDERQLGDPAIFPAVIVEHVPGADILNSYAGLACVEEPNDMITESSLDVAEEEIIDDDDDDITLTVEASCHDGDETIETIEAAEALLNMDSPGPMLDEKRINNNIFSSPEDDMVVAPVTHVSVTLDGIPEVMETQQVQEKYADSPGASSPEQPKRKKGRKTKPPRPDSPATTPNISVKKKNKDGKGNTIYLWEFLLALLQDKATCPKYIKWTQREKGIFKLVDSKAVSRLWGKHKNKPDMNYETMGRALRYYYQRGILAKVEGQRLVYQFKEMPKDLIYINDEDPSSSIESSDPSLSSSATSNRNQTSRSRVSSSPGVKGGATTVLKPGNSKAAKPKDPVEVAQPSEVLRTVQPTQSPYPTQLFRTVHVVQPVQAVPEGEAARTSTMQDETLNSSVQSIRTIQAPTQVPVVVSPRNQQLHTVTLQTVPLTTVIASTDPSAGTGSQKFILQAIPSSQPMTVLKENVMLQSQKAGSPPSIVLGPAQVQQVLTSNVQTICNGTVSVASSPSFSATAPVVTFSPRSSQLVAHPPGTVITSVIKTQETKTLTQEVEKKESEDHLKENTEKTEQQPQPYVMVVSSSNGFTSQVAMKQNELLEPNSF", "method_in_brief": "as §1"}, "EHF": {"molecular_target": "T5, EHF (Homo sapiens, UniProt Q9NZC4 1-300)", "T5 sequence": "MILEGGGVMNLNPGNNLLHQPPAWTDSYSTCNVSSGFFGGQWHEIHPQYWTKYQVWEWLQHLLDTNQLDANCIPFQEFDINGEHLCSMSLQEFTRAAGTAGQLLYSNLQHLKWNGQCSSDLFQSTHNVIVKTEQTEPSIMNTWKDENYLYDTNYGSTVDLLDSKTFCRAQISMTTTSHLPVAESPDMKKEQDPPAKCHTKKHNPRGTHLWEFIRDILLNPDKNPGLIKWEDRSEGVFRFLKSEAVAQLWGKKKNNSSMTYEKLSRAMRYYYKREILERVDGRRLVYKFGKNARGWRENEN", "method_in_brief": "as §1"}, "SPI1": {"molecular_target": "SPI1 (Homo sapiens, UniProt P17947 1-270)", "method_in_brief": "as §1"}, "SPIB": {"molecular_target": "SPIB (Homo sapiens, UniProt Q01892 1-262)", "sequence (Q01892 whole entry)": "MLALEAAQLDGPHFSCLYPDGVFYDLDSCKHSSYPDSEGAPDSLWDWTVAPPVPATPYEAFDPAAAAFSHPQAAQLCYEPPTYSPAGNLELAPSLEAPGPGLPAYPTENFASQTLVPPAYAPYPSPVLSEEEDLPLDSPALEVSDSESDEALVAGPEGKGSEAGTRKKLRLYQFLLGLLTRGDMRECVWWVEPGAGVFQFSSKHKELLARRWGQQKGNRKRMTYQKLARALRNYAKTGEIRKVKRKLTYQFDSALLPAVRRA", "method_in_brief": "as §1"}, "ELK3": {"molecular_target": "T6, ELK3 (Homo sapiens, UniProt P41970 1-407)", "T6 sequence": "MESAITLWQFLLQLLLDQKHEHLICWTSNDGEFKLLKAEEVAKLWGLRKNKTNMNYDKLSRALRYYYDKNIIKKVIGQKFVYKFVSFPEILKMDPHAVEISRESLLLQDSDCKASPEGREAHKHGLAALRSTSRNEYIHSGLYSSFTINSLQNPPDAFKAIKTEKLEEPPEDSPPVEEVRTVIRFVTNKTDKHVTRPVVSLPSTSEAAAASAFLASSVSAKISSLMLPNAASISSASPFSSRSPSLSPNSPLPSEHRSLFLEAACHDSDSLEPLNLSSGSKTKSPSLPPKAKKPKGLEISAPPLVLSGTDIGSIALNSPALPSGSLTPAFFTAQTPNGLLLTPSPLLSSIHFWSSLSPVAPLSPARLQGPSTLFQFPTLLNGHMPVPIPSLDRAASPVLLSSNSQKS", "method_in_brief": "as §1"}}, "data": [{"sequence": "GTTAAT", "values": [{"measurement": "binding signal", "setting": "FLI1", "value": "1.14 fold enrichment (6-mer frequency, TF over GST control)"}, {"measurement": "binding signal", "setting": "ELK1", "value": "1.19 fold enrichment (6-mer frequency, TF over GST control)"}, {"measurement": "binding signal", "setting": "GABPA", "value": "1.06 fold enrichment (6-mer frequency, TF over GST control)"}, {"measurement": "binding signal", "setting": "ERG", "value": "1.1 fold enrichment (6-mer frequency, TF over GST control)"}, {"measurement": "binding signal", "setting": "ELF1", "value": "1.03 fold enrichment (6-mer frequency, TF over GST control)"}, {"measurement": "binding signal", "setting": "EHF", "value": "1.16 fold enrichment (6-mer frequency, TF over GST control)"}, {"measurement": "binding signal", "setting": "SPI1", "value": "1.1 fold enrichment (6-mer frequency, TF over GST control)"}, {"measurement": "binding signal", "setting": "SPIB", "value": "1.15 fold enrichment (6-mer frequency, TF over GST control)"}, {"measurement": "binding signal", "setting": "ELK3", "value": "1.12 fold enrichment (6-mer frequency, TF over GST control)"}]}]}
